This is part of a sample that, as a whole, favours compounds with a hit. Of some 83,000 tested, about 20% had one in any assay.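 48-hour exposure, single concentration, 96-well plates; percent growth endpoint where 0 means no net growth. Active: below 10.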 A number with no mark means an inactive call. Calls of active or inactive are those of the source.
Tested on: HL-60(TB) leukemia
Test: NCI-60 one-dose screen, 48 h (100 = growth as untreated, 0 = no growth, -100 = all killed)
Conditions: 10 µM unless noted

Structure (SMILES)	growth
O=c1c2ccccc2n(CC(O)CN2CCCC2)c2c(Br)cccc12 (stereo unspecified)	82.3%
Nc1cc(C(=O)O)cc(C(=O)O)c1	90.2%
FC(F)(F)Oc1ccc2nc3nc4ccc[nH]c4cc3c2c1	73.4%
CC1C=CC(OC(=O)C(C)(O)CCC(O)(C(=O)OC2CC(O)C(C(C)C)CC2(C)O)C(C)C)(C(C)C)CC1 (stereo unspecified)	-50.8% [4.63 µM] (active)
CC(C)C1CCC(C)C(O)C1 (stereo unspecified)	103%
Cc1c(C)c2c(c(C)c1OCC(=O)O)CC[C@@](C)(CCC[C@@H](C)CCC[C@@H](C)CCCC(C)C)O2	1.94% [50 µM] (active)
CN1CCc2c(sc3nc4n(-c5ccc(Cl)cc5)cnn4c(=O)c23)C1	105%
Cc1nc2c(c(=O)[nH]1)OCN(Cc1ccccc1)C2	96.5%
O=C(/C=C/c1ccc(Oc2ccc(Br)cc2)cc1)c1ccc(Br)cc1	88%
COc1cc2c(=O)n(CC3CCCCC3)c3c4cc[nH]c4ncc3c2cc1OC	42.9%
O=C(CCC(=O)N(CCO)CCO)N(CCO)CCO	89%
O=C(O)c1ccc(-c2nn(-c3ccc(C(=O)O)cc3)cc2CNc2ccc(Br)cc2)cc1	107%
Cn1/c(=N\N=C\c2ccccc2OCCO)sc2ccccc21	92.5%
O=C1C=CC(=O)C2=C1CCCC2	28.7%
CCCCOCCOCCOCc1cc2c(cc1Br)OCO2	108%
N/C(=N\N=C\c1cc2ccccc2[nH]1)N/N=C/c1cc2ccccc2[nH]1	101%
